# Measurements from PubChem BioAssay AID651687 (Broad Institute, 2012).
# Several values for one entry are separate records, joined by “and”; a condition that tells them apart may be missing. Identical values can stand only once. About 600 (0.17%) of roughly 350,000 compounds were called active. The sample holds actives, similar compounds and a random draw of the others, so the mix is not that of the screen.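 The calls were made as follows: active = every replicate shows inhibition of at least 40%; inconclusive = mean inhibition at least 40% but some replicate below; inactive = the rest.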
# Test: compounds lowering acetylated PGC1a in cells – cell-based, U2OS, AlphaScreen, inhibitor mode, primary screen (AID 651687);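 also: 0% = neutral control wells and 100% = positive control wells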
# Conditions: U2OS PGC1a acetylation, AlphaScreen anti-acetyl-lysine; at 15.6 µM; stronger effect = higher value; with virally co-expressed GCN5 acetyltransferase
row,Structure (SMILES),inhibition
1,CN(C)C(=O)c1ccc(-c2ccc(C3[C@@H]4CN(C(=O)Nc5ccccc5)C[C@H]3N4)cc2)cc1 (some centres not stated),-6.33% (inactive)
2,C[C@@H](NC(=O)C[C@H]1CC[C@H]2[C@@H](COC[C@@H](O)CN2C(=O)Nc2ccccc2)O1)c1ccccc1,6.72% (inactive)
3,Cc1noc(C)c1C(=O)N(C)C[C@H]1OCc2ccccc2-c2c(n(C)c3ccccc23)C(=O)N([C@@H](C)CO)C[C@H]1C,-20.6% (inactive)
4,Cc1ccc(C(=O)C[n+]2cc(-c3ccccc3)n3c2CCCCC3)cc1,20.9% (inactive)
5,COc1ccc(-c2cnc3c(c2)C(=O)N([C@@H](C)CO)C[C@H](C)[C@@H](CN(C)C(=O)C2CC2)O3)cc1,-1.45% (inactive)
6,CC(C)NC(=O)N(C)C[C@H]1Oc2c(NS(C)(=O)=O)cccc2C(=O)N([C@@H](C)CO)C[C@H]1C,3.18% (inactive)
7,C[C@@H]1CN([C@@H](C)CO)S(=O)(=O)c2ccc(-c3cccc(F)c3)cc2O[C@@H]1CN(C)S(=O)(=O)c1ccccc1,5.85% (inactive)
8,COc1ccc(C#Cc2ccc([C@H]3[C@@H](CO)N4CCCCN(S(=O)(=O)c5cn(C)cn5)C[C@H]34)cc2)cc1,-2.67% (inactive)
9,C[C@H](O)C#Cc1ccc([C@H]2[C@H](CO)N3CCCCN(C(=O)c4ccc(F)cc4)C[C@@H]23)cc1,-4.78% (inactive)
10,CO[C@@H]1CN(C)C(=O)c2ccc(NC(=O)c3ccccn3)cc2OC[C@@H](C)N(C(=O)C2CCCCC2)C[C@H]1C,-2.25% (inactive)
11,CN1c2ccc(-c3cccc(F)c3)cc2[C@H]2[C@H](CCN2C(=O)c2cccc(F)c2)[C@H]1CO,-7.12% (inactive)
12,COCCCn1c(CCC(=O)O)ccc1-c1ccc(F)cc1,-1.42% (inactive)
13,O=C(C[C@H]1C=C[C@H](NC(=O)c2cnccn2)[C@@H](CO)O1)NCc1ccccc1F,-5.81% (inactive)
14,Cc1nc(=O)c(-c2ccccc2)c(C)n1-c1ccc(Br)cc1,-2.67% (inactive)
15,NC(=NC(=O)c1ccccc1)N1CCOCC1,84.1% (active)
16,C[C@@H]1CN([C@H](C)CO)C(=O)c2cc(NC(=O)c3ccccc3)ccc2O[C@@H](C)CCCCO[C@H]1CN(C)S(=O)(=O)c1ccccc1,0.633% (inactive)
17,O=C(C[C@@H]1CC[C@H](NC(=O)CN2CCOCC2)[C@@H](CO)O1)NCCc1ccccc1,-5.55% (inactive)
18,CN1CCN(CCC(=O)N/N=C/C=C2\N(C)c3ccccc3C2(C)C)CC1,17.1% (inactive)
19,CN1C(=O)c2cc(NC(=O)C3CCOCC3)ccc2OC[C@@H]2O[C@@H](CC(=O)NCC3CC3)CC[C@@H]21,4.15% (inactive)
20,C[C@@H]1CCCCO[C@H](CN(C)C(=O)Nc2ccccc2)[C@H](C)CN([C@H](C)CO)C(=O)c2cc(N(C)C)ccc2O1,0.535% (inactive)
21,O=C(CC(F)(F)F)N1C[C@H]2[C@@H](c3ccccc31)[C@H](CO)N2C(=O)Cc1ccccc1,9.3% (inactive)

row,Structure (SMILES),inhibition
1,O=C(CC1CC1)N1CC[C@@H]2[C@@H](CO)Nc3ccc(-c4ccccc4)cc3[C@@H]21,-14.4% (inactive)
2,COc1ccc(NC(=O)N2CC[C@@H]3[C@@H](CO)N(C)c4ccc(-c5cccc(F)c5)cc4[C@@H]32)cc1,10.2% (inactive)
3,CO[C@@H]1CN(C)C(=O)c2ccc(NC(=O)c3ccccc3F)cc2OC[C@@H](C)N(CC2CCOCC2)C[C@H]1C,-3.01% (inactive)
4,O=C(C[C@@H]1C=C[C@@H](NS(=O)(=O)c2ccc(F)cc2)[C@@H](CO)O1)NCCN1CCCCC1,4.96% (inactive)
5,CNC[C@H]1Oc2ccc(NS(=O)(=O)c3ccc(F)cc3)cc2CC(=O)N([C@H](C)CO)C[C@H]1C,-12.8% (inactive)
6,CCCNC(=O)N[C@H]1C=C[C@@H](CC(=O)NC2CCCCC2)O[C@H]1CO,-18.5% (inactive)
7,Cc1ccc(S(=O)(=O)NC[C@H]2CC[C@@H]3[C@@H](CN3Cc3ccccc3C(=O)O)O2)cc1,-6.11% (inactive)
8,O=C(Cc1ccccc1)N1CC[C@H]2[C@H](CO)Nc3ccc(-c4ccccc4F)cc3[C@H]21,-17.2% (inactive)
9,Cc1noc(C)c1NC(=O)Nc1ccc2c(c1)C(=O)N([C@@H](C)CO)C[C@H](C)[C@@H](CN(C)C(=O)Nc1ccccc1)O2,-6.84% (inactive)
10,N#Cc1ccc(-c2ccc([C@@H]3[C@H]4CNC[C@@H]3N4Cc3ccc4c(c3)OCO4)cc2)cc1,48.1% (active)
11,C[C@@H]1CCCCO[C@@H](CN(C)C(=O)Cc2ccccc2)[C@H](C)CN([C@@H](C)CO)C(=O)c2cc(NC(=O)Nc3ccc4c(c3)OCO4)ccc2O1,-5.63% (inactive)
12,C[C@@H]1CN([C@H](C)CO)C(=O)c2cc(C#Cc3cccc(F)c3)cnc2O[C@H]1CN(C)Cc1ccccn1,-11.1% (inactive)
13,Cc1[nH]c2ccc(C(=O)N3CCN(C)CC3)cc2c1C,1.27% (inactive)
14,CC(C)NC(=O)Nc1ccc2c(c1)C(=O)N([C@H](C)CO)C[C@H](C)[C@@H](CN(C)Cc1ccc3c(c1)OCO3)OCCCC[C@H](C)O2,4.63% (inactive)
15,CO[C@H]1CN(C)C(=O)c2ccc(NC(=O)C3CC3)cc2OC[C@H](C)N(Cc2ccncc2)C[C@@H]1C,-7.97% (inactive)
16,Cc1nc2ccccc2n1CC(=O)N/N=C/c1cccs1,0.244% (inactive)
17,COc1cc(NC(=O)c2cncc(-c3ccc(C#N)cc3)c2)cc(C(=O)Nc2cccc(C(F)(F)F)c2)c1,4.55% (inactive) and 7.38% (inactive)
18,Cc1ccccc1-c1ccc([C@H]2[C@@H](CO)N3C(=O)CN(C(=O)c4ccncc4)C[C@H]23)cc1,-5.89% (inactive)
19,CCCNC(=O)C[C@H]1CC[C@@H]2[C@H](COC[C@H](O)CN2CC2CCCCC2)O1,-2.1% (inactive)
20,C[C@H](CO)N1C[C@H](C)[C@H](CN(C)Cc2ccc(C(=O)O)cc2)Oc2ccc(NC(=O)NC3CCCCC3)cc2C1=O,6.53% (inactive)
21,Cc1nc2ccccc2c(=O)n1NC(=O)c1ccc(Cl)c([N+](=O)[O-])c1,44.8% (active)
